The text below walks through data of PMC4336329 (PLoS ONE, 2015).

Molecules are shown by their SMILES. About 14,000 (4.5%) of roughly 310,000 compounds showed an effect of 50% or more. Effects have a minus sign here. The entries come from a sample that favours strong results as a whole.
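Further: peak tail current of the secondary pulse compared with the same well before compound.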

human ether-à-go-go-related gene (hERG) potassium channel, sequence (Q12809 whole entry, looked up): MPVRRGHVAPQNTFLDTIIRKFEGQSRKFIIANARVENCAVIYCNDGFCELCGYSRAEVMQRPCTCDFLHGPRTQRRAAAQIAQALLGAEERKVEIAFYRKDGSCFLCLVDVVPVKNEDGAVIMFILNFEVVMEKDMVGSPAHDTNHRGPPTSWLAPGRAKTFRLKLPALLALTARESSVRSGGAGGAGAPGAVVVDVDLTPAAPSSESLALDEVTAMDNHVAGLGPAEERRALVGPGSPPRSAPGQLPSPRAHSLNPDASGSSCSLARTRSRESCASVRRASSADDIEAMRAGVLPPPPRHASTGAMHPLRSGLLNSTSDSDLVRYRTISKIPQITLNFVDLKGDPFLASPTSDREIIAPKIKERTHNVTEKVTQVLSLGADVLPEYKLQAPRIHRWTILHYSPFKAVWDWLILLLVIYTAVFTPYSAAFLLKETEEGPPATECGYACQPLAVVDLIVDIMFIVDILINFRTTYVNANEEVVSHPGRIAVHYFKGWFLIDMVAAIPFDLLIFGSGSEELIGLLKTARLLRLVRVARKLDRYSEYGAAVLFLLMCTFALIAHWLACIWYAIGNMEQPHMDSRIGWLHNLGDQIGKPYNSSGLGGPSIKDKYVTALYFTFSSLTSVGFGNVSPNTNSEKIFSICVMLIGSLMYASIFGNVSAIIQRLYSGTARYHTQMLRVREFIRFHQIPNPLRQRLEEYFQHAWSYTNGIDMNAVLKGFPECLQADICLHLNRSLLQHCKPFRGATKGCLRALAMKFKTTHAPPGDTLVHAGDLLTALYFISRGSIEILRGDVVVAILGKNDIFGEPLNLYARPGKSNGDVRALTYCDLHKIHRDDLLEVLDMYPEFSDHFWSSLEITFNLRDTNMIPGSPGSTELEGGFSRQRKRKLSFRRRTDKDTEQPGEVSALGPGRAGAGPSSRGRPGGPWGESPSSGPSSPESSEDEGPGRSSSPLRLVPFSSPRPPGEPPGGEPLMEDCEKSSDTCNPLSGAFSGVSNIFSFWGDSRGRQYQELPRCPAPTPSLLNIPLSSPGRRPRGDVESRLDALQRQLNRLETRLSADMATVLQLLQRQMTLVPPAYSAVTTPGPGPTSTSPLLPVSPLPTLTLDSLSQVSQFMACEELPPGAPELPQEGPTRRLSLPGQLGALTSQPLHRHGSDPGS

This assay concerns the target human ether-à-go-go-related gene (hERG) potassium channel (human, UniProt Q12809). The assay can be described thus: primary screen, population patch clamp on CHO cells stably expressing hERG; higher = less effect of the substance.
Consider `COc1ccc(OCCC(=O)Nc2ccccc2)cc1`, for which the “hERG current change (%, negative = inhibition) at 10uM” value was -6.83%. `CC(C)c1csc(CN2CCN(Cc3ccc(F)c(F)c3)C(CCO)C2)n1` (centres unmarked): the “hERG current change (%, negative = inhibition) at 10uM” value stood at -19.3%. Next, `CCC(C)CCN1C(N(C)C)=NC[C@@H]1CC(C)C` (some centres unmarked): -11%; `CCOP(=S)(OCC)C(O)CCCCCn1c(=O)c(F)cn(C2CCCO2)c1=O` (centres unmarked): -2.13%. `CCOc1ccc2oc(C(=O)N3CCN(c4ccccn4)CC3)c(C)c2c1`: the “hERG current change (%, negative = inhibition) at 10uM” value was -34.3%. Turning to `COCCCNC(=O)Cn1c(=O)n(Cc2ccccc2Cl)c(=O)c2cc(OC)c(OC)cc21`, the “hERG current change (%, negative = inhibition) at 10uM” value is recorded as 9.48%. Next, `CCN(CC)CCCn1c2c(c(SCC(=O)Nc3ccc(OC(F)(F)F)cc3)nc1=O)CCC2`: -67.7%; `COC(=O)c1c(S(=O)(=O)NCc2ccccc2)sc(C(=O)O)c1C`: 6.81%; `Cl.NC(=NCc1ccccc1)NC(=O)c1nc(Cl)c(N)nc1N`: -54.2%.

On to `O=C(CSc1nc(Nc2ccccc2)nc(N2CCOCC2)n1)N1CCc2ccccc21`, for which the “hERG current change (%, negative = inhibition) at 10uM” value is listed as -1.62%.

Take `CC(=O)c1cccc(CN2CCCC(CCC(=O)NCc3ccc(C)o3)C2)c1` (centres unmarked): the “hERG current change (%, negative = inhibition) at 10uM” value was -16.2%. As for `CC(=O)c1ccn(S(=O)(=O)c2ccc(Cl)cc2)c1`, the “hERG current change (%, negative = inhibition) at 10uM” value is listed as 6.57%. As for `CC(C(=O)Nc1ccc(OCc2ccccc2)cc1)N1CCCC1` (centres unmarked), the “hERG current change (%, negative = inhibition) at 10uM” value is -21.6%.

With `O=C(c1ccc(NS(=O)(=O)c2cccc([N+](=O)[O-])c2)cc1)N1CCCCCC1`, the “hERG current change (%, negative = inhibition) at 10uM” value is -23.1%. Regarding `CC(=O)Nc1ccc(N2CCCCC2)c(C(=O)Nc2cccc(C)c2)c1`, the “hERG current change (%, negative = inhibition) at 10uM” value is recorded as -18.1%. Turning to `CC(C)C[C@@H](CO)N(Cc1ccccc1)S(=O)(=O)N(Cc1ccccc1)[C@@H](CO)CC(C)C`, the “hERG current change (%, negative = inhibition) at 10uM” value is recorded as 7.47%. With `O=C(CCc1nc(-c2ccccc2F)no1)NCCN1CCc2ccccc2C1` the figure was -50.4%. Next, `Cc1cccc(NC(=O)C2CCN(C(=O)[C@@H]3Cc4ccccc4CN3)CC2)c1`: -67.2%; `Cc1ccccc1NS(=O)(=O)c1ccc(OCC(=O)NCc2cccnc2)cc1`: -32.8%; `Cc1cccc(NC(=S)NC2CC3CCCC(C2)N3Cc2cccs2)c1` (centres unmarked): -35.9%. With `CCC(=O)c1cc(F)c(N2CCN(C(=O)Cc3ccccc3)CC2)cc1C`, the “hERG current change (%, negative = inhibition) at 10uM” value is recorded as -58.9%. Next, `O=C(CCN1C(=O)c2ccccc2S1(=O)=O)N1CCN(c2ccccc2F)CC1`: -5.02%. For the molecule `Cc1cc(C)cc(NC(=S)NC2CC3CCCC(C2)N3Cc2cccs2)c1` (centres unmarked), the “hERG current change (%, negative = inhibition) at 10uM” value was -52.9%. With `O=C(O)C1CC=CCC1C(=O)Nc1cccc(C(=O)N2CCCCC2)c1` (centres unmarked) the figure was -5.25%; with `Cl.c1ccc(C(c2nnnn2Cc2ccco2)N2CCN(C3CCCC3)CC2)cc1` (centres unmarked), -53.5%; with `O=S(=O)(Nc1ccc2c(c1)nc1n2CCN(Cc2ccccc2)C1)c1ccc(Cl)cc1`, -2.38%. With `NC(=S)N/N=C/c1ccc(C23CC4CC(CC(C4)C2)C3)cc1` the figure was 23.2%. On to `CCS(=O)(=O)NCC(c1cccnc1)N1CCN(c2ccccc2OC)CC1` (centres unmarked), for which the “hERG current change (%, negative = inhibition) at 10uM” value was 0.421%. Take `Cc1ccc2nc(N/N=C/c3ccccc3F)nc(-c3ccccc3)c2c1`: the “hERG current change (%, negative = inhibition) at 10uM” value came to 0.778%. With `O=C(CCCNC(=O)/C(=C/c1ccc(F)cc1)NC(=O)c1ccccc1)OCc1ccccc1` the figure was -64.3%; with `COc1ccc(CC2(CO)CCN(Cc3cnn(-c4ccccc4)c3)CC2)cc1`, -77.6%; with `CCCS(=O)(=O)N1CCCC(C(=O)NCCCN(C)c2ccccc2)C1` (centres unmarked), 5.82%. Next, `COc1ccccc1NC(=O)c1ccc2c(c1)C(=O)N(c1ccccc1OC)C2=O`: 5.55%; `CC(C)c1onc(C(=O)N2CCN(C(c3ccccc3)c3ccccc3)CC2)c1[N+](=O)[O-]`: 13.6%. With `CC1CC(c2ccccc2)n2nc(NC(=O)c3cccs3)nc2N1` (centres unmarked) the figure was 16.6%; with `COC(=O)c1ccc(Oc2c(Cl)cccc2[N+](=O)[O-])cc1`, 3.65%.

As for `Cc1ccc(C(C)(C)NC(=O)C2CCC(=O)N(CC3CCCCC3)C2)cc1` (centres unmarked), the “hERG current change (%, negative = inhibition) at 10uM” value is 3.82%. Take `CCN(CC(=O)Nc1c(F)cccc1F)C(=O)CCCNC(=O)c1ccc(Cl)cc1`: the “hERG current change (%, negative = inhibition) at 10uM” value is reported as -7.06%. Take `O=C(Nc1ccccc1N1CCCC1)c1ccc(Cl)c(S(=O)(=O)N2CCOCC2)c1`: the “hERG current change (%, negative = inhibition) at 10uM” value is on record as -41.4%. With `COCC1CCN(Cc2cn[nH]c2-c2ccc(OC)c(F)c2)C1` (centres unmarked), the “hERG current change (%, negative = inhibition) at 10uM” value is recorded as -4.22%.

`O=C(CSc1nc2c(c(=O)n1-c1ccc(Cl)cc1)SCC2)N1CCCC1`: the “hERG current change (%, negative = inhibition) at 10uM” value was -17.4%.

For `Cc1ccc(CNC(=O)C2CC3Cn4c(nc5cc(C)c(C)cc54)C3N2C)o1` (centres unmarked), the “hERG current change (%, negative = inhibition) at 10uM” value is -36.9%. Next, `C[C@@H]1CC=C[C@H]2[C@H]1C(=O)N(Cc1ccccc1)[C@H]2c1ccoc1`: 3.54%; `CN1CCN(C(=O)C2CCN(c3ncnc4c3nc3n4CCCCC3)CC2)CC1`: 17.7%; `COc1ccc(S(=O)(=O)N2CCN(CC(=O)Nc3cc(OC)cc(OC)c3)CC2)cc1`: -0.404%. For the molecule `Cc1nn(Cc2ccccc2)c(C)c1C(=O)OCC(=O)c1cc(C)n(C2CC2)c1C`, the “hERG current change (%, negative = inhibition) at 10uM” value is on record as -10.2%.

For the molecule `COc1ccc(COC(=O)Nc2cn(C)nc2C(F)(F)F)cc1`, the “hERG current change (%, negative = inhibition) at 10uM” value is given as -7.76%.

With `CC(C)(C)c1ccc(SCCc2ccncc2)cc1`, the “hERG current change (%, negative = inhibition) at 10uM” value was 3.48%. With `CC1CCN(C2CC(=O)N(c3ccc(Br)cc3Br)C2=O)CC1` (centres unmarked) the figure was 2.17%. On to `CN(C)S(=O)(=O)c1ccc(NC(=S)NC(=O)C2CCC2)cc1`, for which the “hERG current change (%, negative = inhibition) at 10uM” value is reported as 10.3%.

As to `CC(OC(=O)C1CC1)C(=O)Nc1ncc(Cl)cc1Cl` (centres unmarked), the “hERG current change (%, negative = inhibition) at 10uM” value is 18.1%.

As for `CCOC(=O)N1CCN(CCC(=O)Nc2cccc(C)c2)CC1.Cl`, the “hERG current change (%, negative = inhibition) at 10uM” value is listed as 1.45%.

For the molecule `COc1ccccc1C(=O)NCC(=O)OCC(=O)c1cccc2ccccc12`, the “hERG current change (%, negative = inhibition) at 10uM” value was 4.06%. Next, `CCc1ccc(S(=O)(=O)N2c3ccc(C)cc3C3CN(C)CCC32)cc1` (centres unmarked): -60.4%. Next, `O=c1cc(-c2ccccc2)cc(-c2ccccc2)n1CCCO`: -31.9%; `CC1(C)Cc2c(sc3nc(NCCN4CCOCC4)n4ncnc4c23)CO1`: -5.72%; `COc1ccc(OC)c(CN2CCN(Cc3cccc4ccccc34)CC2)c1.O=C(O)C(=O)O`: -65.2%. With `O=C(Nc1ccc(C(=O)O)cc1)/C(=C\c1ccccc1)NC(=O)c1ccc(Br)cc1` the figure was 7.33%; with `CCc1ccc(/C=N/NC(=O)C(=O)NCCCN2CCOCC2)cc1`, -23.6%; with `N#Cc1ccc(OCC(O)CS(=O)(=O)c2ccccc2)cc1` (centres unmarked), -21%. Consider `COCc1cc(=O)[nH]c(Nc2nc(C)c3cc(OC)ccc3n2)n1`, for which the “hERG current change (%, negative = inhibition) at 10uM” value is 7.05%. `O=C(NN1C(=O)c2ccccc2NC1c1ccc([N+](=O)[O-])o1)c1ccccc1` (centres unmarked): the “hERG current change (%, negative = inhibition) at 10uM” value is recorded as -9.78%. Next, `O=C1CN(C(=S)NC(=O)c2ccccc2[N+](=O)[O-])CCN1`: 16.9%; `Cn1cc(CN2CCCC(C(=O)Nc3cccc(-n4cccn4)c3)C2)cn1` (centres unmarked): -5.79%; `COc1cccc(C2CC(c3ccccc3Cl)n3nnnc3N2)c1` (centres unmarked): -12.1%.

Consider `CCCCN1C(=O)C(O)=C(C(C)=O)C1c1ccccc1` (centres unmarked), for which the “hERG current change (%, negative = inhibition) at 10uM” value is given as 11%.

For `NC(=O)c1oc2ccccc2c1NC(=O)c1ccc(F)cc1`, the “hERG current change (%, negative = inhibition) at 10uM” value amounted to 10.9%. Next, `CCOC(=O)c1c(-c2ccc(OC)cc2)oc2ccc(OC(=O)N(C)C)cc12`: 10.1%; `CCOC(=O)C(=O)N=Nc1c(O)n(C)c2ccccc12`: 18.9%; `CCn1c(Cc2ccccc2)nnc1SCC(=O)Nc1ccc(N2CCOCC2)c(Cl)c1`: -5.94%.

`CCOc1ccc(Cn2c(C)nc([N+](=O)[O-])c2SCC(O)CCl)cc1[N+](=O)[O-]` (centres unmarked): the “hERG current change (%, negative = inhibition) at 10uM” value is recorded as -68.2%. Turning to `CN1CCN(c2nc(-c3cccs3)nc3ccccc23)CC1`, the “hERG current change (%, negative = inhibition) at 10uM” value was -73.9%. Next, `COc1ccc2c(c1)C=C(C(=O)NCc1ccc(Cl)cc1)CO2`: -67%; `CN(C)CCSc1nc(-c2ccccc2)nc2c1COC(C)(C)C2`: -69.1%; `Cc1cc(-n2nc(C)cc2C)n2ncc(-c3ccccc3)c2n1`: 16.2%.

With `Cc1ccc(OCC(=O)Nc2ccc(CN3CCOCC3)cc2)cc1`, the “hERG current change (%, negative = inhibition) at 10uM” value is recorded as -9.4%. As to `Cc1nc2cc(-c3cccc(F)c3)nn2c(C)c1CCC(=O)N1CCN(c2ccccn2)CC1`, the “hERG current change (%, negative = inhibition) at 10uM” value was -13.1%. Consider `CC1CCC2C(=O)N(c3ccccc3OC(=O)c3ccccc3F)C(=O)C2C1` (centres unmarked), for which the “hERG current change (%, negative = inhibition) at 10uM” value is listed as -10.3%.

Turning to `Cc1ccc(C)c(-n2c(=O)c(C#N)cc3c(=O)n4ccccc4nc32)c1`, the “hERG current change (%, negative = inhibition) at 10uM” value turned out to be 30.5%. With `CNC(=O)c1sc(-c2cccnc2)nc1C` the figure was -34.7%; with `Cc1ccc(CS/C(Nc2ccccc2C)=C(\C#N)C(=O)NCc2ccco2)c(C)c1`, 9.03%.

Take `c1ccc(CCCCN2C(Nc3ccccc3)=NC[C@@H]2Cc2ccccc2)cc1`: the “hERG current change (%, negative = inhibition) at 10uM” value was -71.5%.

As to `Cc1cnc(C(=O)OC(C)C(=O)NCc2ccccc2)cn1` (centres unmarked), the “hERG current change (%, negative = inhibition) at 10uM” value stood at 3.99%. Consider `C/C(=C\c1ccccc1)CN1CCN(Cc2ccc(C)o2)C(CCO)C1` (centres unmarked), for which the “hERG current change (%, negative = inhibition) at 10uM” value is recorded as -13.4%. For `O=C(Nc1ccc(Oc2cccnc2)cc1)C1CCN(Cc2cccc(Cl)c2)CC1`, the “hERG current change (%, negative = inhibition) at 10uM” value is -52.8%.

In the case of `COCCCNC(=O)c1ccccc1Sc1ccc(NC(C)=O)nc1`, the “hERG current change (%, negative = inhibition) at 10uM” value is on record as 25.8%.

Turning to `Cc1cc(NCCCn2ccnc2)n2nc(-c3ccc(F)cc3)cc2n1`, the “hERG current change (%, negative = inhibition) at 10uM” value came to -14%. Next, `O=C(COc1ccccc1Cl)NC(=O)NC1CCCCC1`: 5.11%; `CCOC(=O)C1(Cc2ccccc2)CCN(Cc2cnc(N3CCOCC3)s2)CC1`: -42.4%.
